Laboratory results: PubChem BioAssay (NCATS)
Inconclusive results are not listed. Active and inactive are the calls of the source. Calls come from the whole dose curve; as a rule, active = well fitted curve in the direction sought with a large enough effect; inconclusive = small, poorly fitted or top-dose-only effect, or another doubt; inactive = no such curve, though single readings can be large; an effect the other way counts as inactive or inconclusive.

What was measured:
[1] = qHTS to identify inhibitors of the type 1 interferon - major histocompatibility complex class I in skeletal muscle: primary screen against the NCATS Pharmaceutical Collection (AID 1347407);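 note: luminescence of HiBiT knocked into endogenous HLA-B as interferon-induced MHC class I level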
Outline: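 Luminescence from HiBiT-tagged endogenous HLA-B*08:01 served as the read-out of IFN-beta-induced MHC class I in CRISPR-engineered C25cl48 myoblasts. Cells received 4 ng/ml IFN-beta plus compound (high final 46 uM, […]) for 24 h.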

[2] = target: Protein phosphatase 1D (Homo sapiens) (UniProt O15297); experiment: RapidFire Mass Spectrometry qHTS Assay for Modulators of WT P53-Induced Phosphatase 1 (WIP1) (AID 1347424);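 note: amount of dephosphorylated VEPPL-S-QETFS peptide product formed by WIP1; series mostly up to about 63 µM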
Outline: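 WIP1 (10 nM final) was preincubated 1 h at room temperature with compounds in Tris-HCl pH 7.5, 30 mM MgCl2, TCEP, EGTA, BSA; 2 uM VEPPL-pS-QETFS phosphopeptide was added for 5 min, quenched with formic acid, and dephosphorylated product quantified by RapidFire MS.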

[3] = Primary qHTS for inhibitors of La Crosse Virus (LACV) - induced cell death in SH-SY5Y cells (AID 1508616);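 note: top concentration of the series differs between compounds; higher means more rescue of cells from virus-induced death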
Outline: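 Luminescent ATP readout (ATPLite 1step, 5 min room temperature) measured rescue from LACV-induced death after 6 days of infection at 0.01 MOI; normalized to infected DMSO wells and uninfected DMSO wells.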

[4] = target: Calcium and integrin-binding protein 1 (Homo sapiens) (UniProt Q99828); experiment: Primary qHTS for Identification of Calcium Integrin Binding Protein 1 (CIB1) Competitor (AID 1508620);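 note: GST tagged CIB1 binding a fluorescein labelled alphaIIb integrin peptide tracer; top concentration of the series differs between compounds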
Outline: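 Fluorescence polarization competition: CIB1-GST (1 uM final) preincubated with compound 15 min at room temperature, then FITC-labeled alphaIIb peptide (100 nM final) added for another 15 min. Polarization read at Ex 480/Em 540.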

[5] = target: Protein phosphatase 1D (Homo sapiens) (UniProt O15297); experiment: Rhodamine-PBP qHTS Assay for Modulators of WT P53-Induced Phosphatase 1 (WIP1) (AID 1347425)
Outline: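 The read-out is the change in Rhodamine-PBP fluorescence (f1 - f0, ex 525/em 598 nm) as Pi is released, read each minute for 11 min. Final reaction: 5 nM WIP1, 10 uM phosphopeptide VEPPL-pS-QETFS, 10 uM Rh-PBP, 50 mM Tris-HCl pH 7.5, 30 mM MgCl2. Compound was preincubated with enzyme for 1 hour at room temperature.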

Measured: outcome

Sequence of Calcium and integrin-binding protein 1 (Homo sapiens) (Q99828 whole entry, looked up): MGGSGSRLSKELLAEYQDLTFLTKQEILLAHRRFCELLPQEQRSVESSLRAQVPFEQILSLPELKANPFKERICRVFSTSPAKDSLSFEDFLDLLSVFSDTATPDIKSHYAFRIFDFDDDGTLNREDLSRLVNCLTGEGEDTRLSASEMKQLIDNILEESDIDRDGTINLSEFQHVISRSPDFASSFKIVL
Sequence of Protein phosphatase 1D (Homo sapiens) (O15297 whole entry, looked up): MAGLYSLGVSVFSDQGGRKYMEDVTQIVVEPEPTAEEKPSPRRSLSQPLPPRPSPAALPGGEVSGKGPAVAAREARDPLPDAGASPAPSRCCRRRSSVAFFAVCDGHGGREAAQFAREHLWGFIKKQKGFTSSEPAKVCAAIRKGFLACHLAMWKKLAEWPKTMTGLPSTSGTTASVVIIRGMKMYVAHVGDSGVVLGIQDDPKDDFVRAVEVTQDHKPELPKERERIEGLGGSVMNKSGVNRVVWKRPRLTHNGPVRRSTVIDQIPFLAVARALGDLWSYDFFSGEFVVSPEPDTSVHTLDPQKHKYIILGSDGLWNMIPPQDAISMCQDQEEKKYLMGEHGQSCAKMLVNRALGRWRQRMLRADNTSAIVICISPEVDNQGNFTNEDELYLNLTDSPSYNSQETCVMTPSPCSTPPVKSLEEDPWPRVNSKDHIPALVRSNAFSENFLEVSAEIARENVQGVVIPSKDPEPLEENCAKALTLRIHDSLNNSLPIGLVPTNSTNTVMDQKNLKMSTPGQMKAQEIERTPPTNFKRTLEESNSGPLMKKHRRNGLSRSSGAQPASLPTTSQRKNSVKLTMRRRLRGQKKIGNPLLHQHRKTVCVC

Cc1c(N(C)C)c(=O)n(-c2ccccc2)n1C
not listed: [5]
inactive: all other assays above

CC1CCN(CCCC(=O)c2ccc(F)cc2)CC1
not listed: [5]
inactive: all other assays above

CC(=O)Nc1ccc(OCCOCCOc2ccc(NC(C)=O)cc2)cc1
inactive: all assays above

CC(C(=O)O)c1ccc2c(c1)Cc1cccnc1O2 (stereo unspecified)
not listed: [5]
inactive: all other assays above

Cc1ccc(S(=O)(=O)NC(=O)NC2CCCCCCC2)cc1
not listed: [5]
inactive: all other assays above
